# Where “and” joins values, the source holds several entries; their conditions need not be identical. Equal values may be shown once. This is part of a sample that, as a whole, favours compounds with a hit. Of some 79,000 tested, about 15% had one in any assay. Calls of active or inactive are those of the source. Rule as the data show it: active = growth inhibition above about 70%; inactive = the rest.
# Assay: NCI Yeast Anticancer Drug Screen. Data for the bub3 strain (AID 167)
# Conditions: S. cerevisiae bub3 mutant strain, at 3.7 µM, active compounds read high
# Summary of the method: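 Screening used yeast with an engineered genetic alteration affecting cell cycle control. Compound-exposed cultures were compared with vehicle cultures, and reduced growth was taken as inhibition.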
row,Compound,growth inhibition
1,CC(=O)OC1CC2C(C)(C)C(=O)C=C[C@]2(C)C2CCC3(C)C(=CCC3[C@H](CO)C[C@H](O)C(=O)C(C)(C)O)[C@]12C (stereo not given in full),-35% (inactive)
2,C[C](C)(C)[Ge]([O][Ge]([c]1ccccc1)[c]1ccccc1)([O][Ge]([c]1ccccc1)[c]1ccccc1)[C](C)(C)C,4% (inactive)
3,CCc1c(Cl)c(C)cc(O)c1Cl,-19% (inactive)
4,Cc1nc(Nc2ccccc2[N+](=O)[O-])sc1C(=O)CC(=O)C(=O)Nc1c(C(C)C)cccc1C(C)C,5% (inactive)
5,O=[N+]([O-])c1cccc2nc3ccccc3c(NCCCn3ccnc3[N+](=O)[O-])c12,-12% (inactive)
6,CCCCCCC(O)CNCc1ccnc2ccc(OC)cc12 (stereo not given),8% (inactive)
7,Cc1c2cccc(Sc3ccccc3)c2c2c3c(cccc13)[S+](c1ccccc1)C2 (stereo not given),27% (inactive)
8,C=C1CCC(O)C/C1=C/C=C1\CCCC2(C)C1CCC2C(C)CCCC(C)C (stereo not given),-23% (inactive)
9,NC1=NNC2(C(N)=N1)c1ccccc1-c1ccccc12,25% (inactive)
10,COc1cc2cc3c4cc(OC)c(OC)cc4cc[n+]3c(C)c2cc1OC,12% (inactive)
11,COC(=O)NC1C(C)OC(OC2C/C=C(/C)C3C=CC4C(OC5CC(OC6CC(O)C(OC7CC(O)C(OC)C(C)O7)C(C)O6)C(O)C(C)O5)C(C)CC(C)C4C3(C)/C(O)=C3\C(=O)OC4(CC(C)C(CO)=CC4/C=C\2C)C3=O)CC1(C)[N+](=O)[O-] (stereo not given),19% (inactive)
12,O=C1CSC(c2cccc(Cl)c2)N1c1ccc(-c2ccc(-n3c(-c4ccccc4)nc4ccccc4c3=O)cc2)cc1 (stereo not given),4% (inactive)
13,CCOC(=O)C(C(=O)OCC)=P(c1ccccc1)(c1ccccc1)c1ccccc1,1% (inactive)
14,COc1ccc(N=CN(C)C)c(C)c1,-9% (inactive)
15,Cc1cc(S(=O)(=O)Nc2nnc3cnc4ccccc4n23)c(S)cc1Cl,1% (inactive)
16,CN(C)[C@@H]1C(=O)C(C(N)=O)=C(O)[C@@]2(O)C(=O)C3=C(O)c4c(O)cccc4C[C@H]3C[C@@H]12,-7% (inactive)
17,O=[N+]([O-])c1ccc2c(c1)/C(=N/N=C1c3ccccc3Cc3ccccc31)c1cc([N+](=O)[O-])cc([N+](=O)[O-])c1-2,57% (inactive)
18,Cc1nc2c(Br)cc(Br)cc2c(=O)n1-c1ccccc1NC1OCC(O)C(O)C1O (stereo not given),5% (inactive)
19,Cc1cc(N(CCOS(C)(=O)=O)CCOS(C)(=O)=O)ccc1C=Nc1ccc(-c2nc(Cc3ccccc3)sc2C)cc1,-38% (inactive)

# Same assay, conditions: S. cerevisiae bub3 mutant strain, at 5.0 µM (retest, dose inferred, filed as 0.5), active compounds read high
row,Compound,growth inhibition
1,O=C1/C(=C/c2ccccc2)CCCC1CN1CCCCC1 (stereo not given),12% (inactive)
2,C#CCN(Cc1ccc2nc(N)[nH]c(=O)c2c1)c1ccc(C(=O)NC(CCC(=O)O)C(=O)O)cc1 (stereo not given),12% (inactive) and -11% (inactive)
3,CCOC1(c2cccc([N+](=O)[O-])c2)c2ccccc2Oc2ccccc21,32% (inactive)
4,O=C(O)CNC(=S)Nc1ccccc1,6% (inactive)
5,N/C(=N/N=C/c1cc(Br)cc(Br)c1O)NO,-5% (inactive)
6,C[Si](C)(C)/C=C/CCNC(C#N)c1ccccc1 (stereo not given),12% (inactive)
7,CCCCCCCCCCCCCCCCOP(=O)(O)OCC(N)C(=O)O (stereo not given),-14% (inactive)
8,CC1=C(C(=O)NCc2ccccc2)C(c2ccccc2)C(C(=O)NCc2ccccc2)=C(C)N1,6% (inactive)
9,O=[N+]([O-])c1cc(S(=O)(=O)Nc2ccccc2)ccc1Nc1ccccc1,-7% (inactive)
10,CCOC(=O)C(Br)C(Br)c1ccccc1Cl (stereo not given),22% (inactive)
11,CCOC(=O)C1=C(C)NC(C)=C(C(=O)OCCNC(=O)c2ccc(N=[N+]=[N-])cc2)C1c1ccccc1C(F)(F)F (stereo not given),-42% (inactive)
12,Cc1cc(C)c(NC(=S)NC(=O)c2ccccc2)cc1C,8% (inactive)
13,CNCCCNc1c2ccccc2nc2cccc([N+](=O)[O-])c12,21% (inactive)
14,COc1c(O)c(C=O)c(Br)c(C=O)c1O,-1% (inactive)
15,Cc1c(C)c(C)c(CSC(=N)N)c(C)c1C,35% (inactive)
16,O=C(CSC(=S)N1CCCCC1)Nc1nc2c(s1)CCCC2,45% (inactive)
17,CNC(=O)OCc1c(COC(=O)NC)c(-c2ccc(Cl)cc2)n2c1CCC2,36% (inactive)
18,CC(=O)OC1CC2C(C)(C)C(=O)C=C[C@]2(C)C2CCC3(C)C(=CCC3[C@H](CO)C[C@H](O)C(=O)C(C)(C)O)[C@]12C (stereo not given in full),13% (inactive)

row,Compound,growth inhibition
1,C[C](C)(C)[Ge]([O][Ge]([c]1ccccc1)[c]1ccccc1)([O][Ge]([c]1ccccc1)[c]1ccccc1)[C](C)(C)C,9% (inactive)
2,CCc1c(Cl)c(C)cc(O)c1Cl,3% (inactive)
3,Cc1nc(Nc2ccccc2[N+](=O)[O-])sc1C(=O)CC(=O)C(=O)Nc1c(C(C)C)cccc1C(C)C,-3% (inactive)
4,O=[N+]([O-])c1cccc2nc3ccccc3c(NCCCn3ccnc3[N+](=O)[O-])c12,11% (inactive)
5,CCCCCCC(O)CNCc1ccnc2ccc(OC)cc12 (stereo not given),20% (inactive)
6,Cc1c2cccc(Sc3ccccc3)c2c2c3c(cccc13)[S+](c1ccccc1)C2 (stereo not given),16% (inactive)
7,C=C1CCC(O)C/C1=C/C=C1\CCCC2(C)C1CCC2C(C)CCCC(C)C (stereo not given),9% (inactive)
8,NC1=NNC2(C(N)=N1)c1ccccc1-c1ccccc12,-27% (inactive)
9,COc1cc2cc3c4cc(OC)c(OC)cc4cc[n+]3c(C)c2cc1OC,5% (inactive)
10,COC(=O)NC1C(C)OC(OC2C/C=C(/C)C3C=CC4C(OC5CC(OC6CC(O)C(OC7CC(O)C(OC)C(C)O7)C(C)O6)C(O)C(C)O5)C(C)CC(C)C4C3(C)/C(O)=C3\C(=O)OC4(CC(C)C(CO)=CC4/C=C\2C)C3=O)CC1(C)[N+](=O)[O-] (stereo not given),34% (inactive)
11,O=C1CSC(c2cccc(Cl)c2)N1c1ccc(-c2ccc(-n3c(-c4ccccc4)nc4ccccc4c3=O)cc2)cc1 (stereo not given),10% (inactive)
12,CCOC(=O)C(C(=O)OCC)=P(c1ccccc1)(c1ccccc1)c1ccccc1,-3% (inactive)
13,COc1ccc(N=CN(C)C)c(C)c1,44% (inactive)
14,Cc1cc(S(=O)(=O)Nc2nnc3cnc4ccccc4n23)c(S)cc1Cl,11% (inactive)
15,CN(C)[C@@H]1C(=O)C(C(N)=O)=C(O)[C@@]2(O)C(=O)C3=C(O)c4c(O)cccc4C[C@H]3C[C@@H]12,97% (active)
16,O=[N+]([O-])c1ccc2c(c1)/C(=N/N=C1c3ccccc3Cc3ccccc31)c1cc([N+](=O)[O-])cc([N+](=O)[O-])c1-2,63% (inactive)
17,Cc1nc2c(Br)cc(Br)cc2c(=O)n1-c1ccccc1NC1OCC(O)C(O)C1O (stereo not given),20% (inactive) and 14% (inactive)
18,Cc1cc(N(CCOS(C)(=O)=O)CCOS(C)(=O)=O)ccc1C=Nc1ccc(-c2nc(Cc3ccccc3)sc2C)cc1,16% (inactive) and -2% (inactive)

# Reference: PubChem BioAssay (NCI)
